Residue numbers refer to the chain shown, from its start. The full ranking holds about 16,000 sequences; the median of “ka relative to ugcaugu” is about 0.096, and the highest 2% start at about 0.35. The full list was thinned out, with the highest values kept by preference.

T1: RBFOX1 RRM RbFoxmut (Fox-RRM*) (Homo sapiens, UniProt Q9NWB1 109-208, R118D;E147R;N151S;E152T)
T1 sequence: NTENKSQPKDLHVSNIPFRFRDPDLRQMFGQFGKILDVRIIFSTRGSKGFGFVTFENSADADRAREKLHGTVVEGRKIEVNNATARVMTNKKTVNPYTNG

B1: AUUCCUA (DNA:RNA)
RNA: GGGAGACCGGAAUUCAGAUUGUCCAUUCCUAUUAAAUCCCGUCGUAGCCACCA
DNA 1: CAATCTGAATTCCGGTCTCCC
DNA 2: TGGTGGCTACGACGGGATT
B2: ACGGGGG (DNA:RNA)
RNA: B1 RNA with U26C, U27G, C28G, C29G, U30G, A31G
DNA 1: CAATCTGAATTCCGGTCTCCC
DNA 2: TGGTGGCTACGACGGGATT
B3: UCCUCGU (DNA:RNA)
RNA: B1 RNA with A25U, U26C, U27C, C28U, U30G, A31U
DNA 1: CAATCTGAATTCCGGTCTCCC
DNA 2: TGGTGGCTACGACGGGATT
B4: GUACUCA (DNA:RNA)
RNA: B1 RNA with A25G, U27A, C29U, U30C
DNA 1: CAATCTGAATTCCGGTCTCCC
DNA 2: TGGTGGCTACGACGGGATT
B5: CACUACA (DNA:RNA)
RNA: B1 RNA with A25C, U26A, U27C, C28U, C29A, U30C
DNA 1: CAATCTGAATTCCGGTCTCCC
DNA 2: TGGTGGCTACGACGGGATT
B6: UUAGGGA (DNA:RNA)
RNA: B1 RNA with A25U, U27A, C28G, C29G, U30G
DNA 1: CAATCTGAATTCCGGTCTCCC
DNA 2: TGGTGGCTACGACGGGATT
B7: AGCCGCU (DNA:RNA)
RNA: B1 RNA with U26G, U27C, C29G, U30C, A31U
DNA 1: CAATCTGAATTCCGGTCTCCC
DNA 2: TGGTGGCTACGACGGGATT
B8: GCUCAAC (DNA:RNA)
RNA: B1 RNA with A25G, U26C, C29A, U30A, A31C
DNA 1: CAATCTGAATTCCGGTCTCCC
DNA 2: TGGTGGCTACGACGGGATT
B9: UCGCGAA (DNA:RNA)
RNA: B1 RNA with A25U, U26C, U27G, C29G, U30A
DNA 1: CAATCTGAATTCCGGTCTCCC
DNA 2: TGGTGGCTACGACGGGATT
B10: UGACUUG (DNA:RNA)
RNA: B1 RNA with A25U, U26G, U27A, C29U, A31G
DNA 1: CAATCTGAATTCCGGTCTCCC
DNA 2: TGGTGGCTACGACGGGATT
B11: AUCCGCU (DNA:RNA)
RNA: B1 RNA with U27C, C29G, U30C, A31U
DNA 1: CAATCTGAATTCCGGTCTCCC
DNA 2: TGGTGGCTACGACGGGATT
B12: AAGCAUC (DNA:RNA)
RNA: B1 RNA with U26A, U27G, C29A, A31C
DNA 1: CAATCTGAATTCCGGTCTCCC
DNA 2: TGGTGGCTACGACGGGATT
B13: AAGCAUG (DNA:RNA)
RNA: B1 RNA with U26A, U27G, C29A, A31G
DNA 1: CAATCTGAATTCCGGTCTCCC
DNA 2: TGGTGGCTACGACGGGATT
B14: AAGCAUA (DNA:RNA)
RNA: B1 RNA with U26A, U27G, C29A
DNA 1: CAATCTGAATTCCGGTCTCCC
DNA 2: TGGTGGCTACGACGGGATT
B15: ACAUGCG (DNA:RNA)
RNA: B1 RNA with U26C, U27A, C28U, C29G, U30C, A31G
DNA 1: CAATCTGAATTCCGGTCTCCC
DNA 2: TGGTGGCTACGACGGGATT
B16: CCAUGCC (DNA:RNA)
RNA: GGGAGACCGGAAUUCAGAUUGUCCCCAUGCCUUAAAUCCCGUCGUAGCCACCA
DNA 1: CAATCTGAATTCCGGTCTCCC
DNA 2: TGGTGGCTACGACGGGATT
B17: GCAUUAA (DNA:RNA)
RNA: B16 RNA with C25G, G29U, C30A, C31A
DNA 1: CAATCTGAATTCCGGTCTCCC
DNA 2: TGGTGGCTACGACGGGATT
B18: GCAUGCA (DNA:RNA)
RNA: B16 RNA with C25G, C31A
DNA 1: CAATCTGAATTCCGGTCTCCC
DNA 2: TGGTGGCTACGACGGGATT
B19: GAAUGCA (DNA:RNA)
RNA: B16 RNA with C25G, C26A, C31A
DNA 1: CAATCTGAATTCCGGTCTCCC
DNA 2: TGGTGGCTACGACGGGATT
B20: GCAUGCC (DNA:RNA)
RNA: B16 RNA with C25G
DNA 1: CAATCTGAATTCCGGTCTCCC
DNA 2: TGGTGGCTACGACGGGATT
B21: GAUUGCA (DNA:RNA)
RNA: B16 RNA with C25G, C26A, A27U, C31A
DNA 1: CAATCTGAATTCCGGTCTCCC
DNA 2: TGGTGGCTACGACGGGATT
B22: GCAUGCG (DNA:RNA)
RNA: B16 RNA with C25G, C31G
DNA 1: CAATCTGAATTCCGGTCTCCC
DNA 2: TGGTGGCTACGACGGGATT
B23: GUCCGCA (DNA:RNA)
RNA: B1 RNA with A25G, U27C, C29G, U30C
DNA 1: CAATCTGAATTCCGGTCTCCC
DNA 2: TGGTGGCTACGACGGGATT
B24: GCCUGCC (DNA:RNA)
RNA: B16 RNA with C25G, A27C
DNA 1: CAATCTGAATTCCGGTCTCCC
DNA 2: TGGTGGCTACGACGGGATT
B25: GCAUCCC (DNA:RNA)
RNA: B16 RNA with C25G, G29C
DNA 1: CAATCTGAATTCCGGTCTCCC
DNA 2: TGGTGGCTACGACGGGATT
B26: CGAUGCA (DNA:RNA)
RNA: B16 RNA with C26G, C31A
DNA 1: CAATCTGAATTCCGGTCTCCC
DNA 2: TGGTGGCTACGACGGGATT
B27: ACGCACA (DNA:RNA)
RNA: B1 RNA with U26C, U27G, C29A, U30C
DNA 1: CAATCTGAATTCCGGTCTCCC
DNA 2: TGGTGGCTACGACGGGATT
B28: GCCGUUU (DNA:RNA)
RNA: B1 RNA with A25G, U26C, U27C, C28G, C29U, A31U
DNA 1: CAATCTGAATTCCGGTCTCCC
DNA 2: TGGTGGCTACGACGGGATT
B29: UCGUGAC (DNA:RNA)
RNA: B16 RNA with C25U, A27G, C30A
DNA 1: CAATCTGAATTCCGGTCTCCC
DNA 2: TGGTGGCTACGACGGGATT
B30: UCACAUA (DNA:RNA)
RNA: B1 RNA with A25U, U26C, U27A, C29A
DNA 1: CAATCTGAATTCCGGTCTCCC
DNA 2: TGGTGGCTACGACGGGATT
B31: GUAUGCA (DNA:RNA)
RNA: B16 RNA with C25G, C26U, C31A
DNA 1: CAATCTGAATTCCGGTCTCCC
DNA 2: TGGTGGCTACGACGGGATT
B32: AUAUGCA (DNA:RNA)
RNA: B16 RNA with C25A, C26U, C31A
DNA 1: CAATCTGAATTCCGGTCTCCC
DNA 2: TGGTGGCTACGACGGGATT
B33: GGAUGCA (DNA:RNA)
RNA: B16 RNA with C25G, C26G, C31A
DNA 1: CAATCTGAATTCCGGTCTCCC
DNA 2: TGGTGGCTACGACGGGATT

For this assay, the target named is T1, RBFOX1 RRM RbFoxmut (Fox-RRM*). The experiment in a line: EMSA; HiTS-Eq, 1 nM pool, 10 min; buffer printed only for the single-RNA assays: 10 mM Tris pH 7.5, 150 mM NaCl, 3.4 mM EDTA, 0.001% NP-40, 30 C. To be noted: tags: His6 N-terminal (pET28a); label: 5' 32P. The procedure, abridged: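 Purified RbFox RRM (wild type or mutant) was equilibrated for 10 min in 50 µL with 1 nM of a 5′-radiolabelled pool of RNA with 7 randomized nucleotides, its flanks annealed to DNA oligonucleotides, across increasing protein concentrations. Free RNA was separated by 8% native PAGE, excised, reverse-transcribed, PCR-barcoded and sequenced on an Illumina HiSeq 2500. Relative association constants came from read-count changes of each variant against the control reaction, normalised to the cognate motif.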
(In general: In EMSA bound probe runs differently from free probe, usually more slowly.)
Consider B1, for which the binding signal was 0.098 KA relative to UGCAUGU.

For the molecule B2, the binding signal is 0.118 KA relative to UGCAUGU.

In the case of B3, the binding signal is 0.124 KA relative to UGCAUGU.

Regarding B4, the binding signal was 0.095 KA relative to UGCAUGU.

For B5, the binding signal was 0.13 KA relative to UGCAUGU.

Regarding B6, the binding signal was 0.0529 KA relative to UGCAUGU.

Consider B7, for which the binding signal is 0.0799 KA relative to UGCAUGU.

Regarding B8, the binding signal is 0.0746 KA relative to UGCAUGU.

For the molecule B9, the binding signal was 0.105 KA relative to UGCAUGU.

Turning to B10, the binding signal is 0.272 KA relative to UGCAUGU.

B11: the binding signal is 0.121 KA relative to UGCAUGU.

B12: the binding signal was 0.196 KA relative to UGCAUGU.

As to B13, the binding signal was 0.715 KA relative to UGCAUGU.

On to B14, for which the binding signal is 0.0958 KA relative to UGCAUGU.

Take B15: the binding signal is 0.139 KA relative to UGCAUGU.

In the case of B16, the binding signal was 0.19 KA relative to UGCAUGU.

With B17, the binding signal is 0.141 KA relative to UGCAUGU.

In the case of B18, the binding signal was 0.828 KA relative to UGCAUGU.

For the molecule B19, the binding signal was 1.03 KA relative to UGCAUGU.

With B20, the binding signal is 0.651 KA relative to UGCAUGU.

Regarding B21, the binding signal was 0.171 KA relative to UGCAUGU.

B22: the binding signal was 0.872 KA relative to UGCAUGU.

Turning to B23, the binding signal was 0.107 KA relative to UGCAUGU.

Take B24: the binding signal is 0.176 KA relative to UGCAUGU.

For the molecule B25, the binding signal is 0.142 KA relative to UGCAUGU.

As for B26, the binding signal is 0.158 KA relative to UGCAUGU.

As to B27, the binding signal was 0.105 KA relative to UGCAUGU.

For B28, the binding signal was 0.0818 KA relative to UGCAUGU.

Turning to B29, the binding signal was 0.0717 KA relative to UGCAUGU.

As to B30, the binding signal is 0.112 KA relative to UGCAUGU.

B31: the binding signal was 0.574 KA relative to UGCAUGU.

Turning to B32, the binding signal was 0.208 KA relative to UGCAUGU.

In the case of B33, the binding signal is 0.24 KA relative to UGCAUGU.

Source of the values: publication PMC9911399, “Two distinct binding modes provide the RNA-binding protein RbFox with extraordinary sequence specificity”.
